PI4K2A block – PI4K2A (human) kinase inhibition; actives 0.13% (n = 420,000); purified PI4K2A, ADP-Glo luminescence, 1 h; stronger effect = lower value; Q9BTU6; activity change, negative = inhibition, % at 76.9 µM; AID 1346378; in the data active = activity change below about -50%; inconclusive = mostly about -30% to -49%;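 note: -100% = wells without enzyme as full effect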
Target sequence (Q9BTU6 whole entry, looked up): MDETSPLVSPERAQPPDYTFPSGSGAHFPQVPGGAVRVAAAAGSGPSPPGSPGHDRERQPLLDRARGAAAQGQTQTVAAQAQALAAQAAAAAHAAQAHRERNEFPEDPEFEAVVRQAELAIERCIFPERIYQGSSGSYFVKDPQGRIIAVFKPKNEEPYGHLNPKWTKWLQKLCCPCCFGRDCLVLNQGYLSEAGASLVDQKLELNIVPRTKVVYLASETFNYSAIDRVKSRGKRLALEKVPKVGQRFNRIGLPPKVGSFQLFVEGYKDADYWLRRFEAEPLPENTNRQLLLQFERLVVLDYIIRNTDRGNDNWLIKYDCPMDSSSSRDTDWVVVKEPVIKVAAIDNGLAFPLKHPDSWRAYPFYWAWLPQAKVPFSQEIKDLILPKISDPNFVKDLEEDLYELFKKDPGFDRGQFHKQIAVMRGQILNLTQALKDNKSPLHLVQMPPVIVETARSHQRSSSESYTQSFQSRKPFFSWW
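ADP-Glo luminescence measured ADP generated by PI4K2A enzyme (4 ug/mL before mixing) with 1.2 mM PI substrate (pre-mix) and 300 microM ATP (pre-mix). Tris pH7.5 buffer with MgCl2, Triton X-100; 1 h reaction at ambient temperature.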
GLS inh – glutaminase GLS (human) inhibition; O94925; GLS enzymatic activity, qHTS titration; Potency, µM (series often up to 45.5 µM), without a hit: top-dose activity change, negative = inhibition, actives largely listed as inhibitors; actives 0.21% (n = 410,000); AID 624170; note: potency is the fitted concentration of half-maximal effect
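Glutamate formation by hKGA was monitored fluorometrically using coupled glutamate oxidase, HRP and Amplex Red. Substrate was added as 1 mM L-glutamine solution; incubation was 30 min at RT after an initial read.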
PLK1 PBD block – blocks phosphopeptide binding to human PLK1 polo-box domain | P53350 | Plk1 PBD binding of FITC phosphopeptide, fluorescence polarization | actives 2.8% (n = 360,000) | AID 720504 | Potency, µM, without a hit: max response, negative = inhibition, hits mostly inhibitors; note: potency is the fitted concentration of half-maximal effect; series mostly up to about 57 µM; nearly all actives have a fitted effect of over 65% in size
KAT2A inh – inhibitors of human GCN5L2 histone acetyltransferase. Q92830. GCN5L2 HAT assay, ThioGlo1 CoA-SH fluorescence. Potency, µM (highest dose often 58.9 µM), inactives show at the highest dose activity change, negative = inhibition, usual class: inhibitors. actives 0.21% (n = 390,000). AID 504327; note: potency is the fitted concentration of half-maximal effect
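GCN5L2 (20nM final) in 50mM HEPES, 0.1mM EDTA pH 7.5, 0.01% Tween-20 was preincubated 15 min at room temperature with compound, then given ThioGlo1 (50uM), H3(1-25) peptide (75uM) and acetyl-CoA (70uM); CoA-thiol fluorescence (Ex340/Em540) was read at 0 and 20 min.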
VDR inh – vitamin D3 receptor (human) inhibition. P11473. VDR-SRC2-3 peptide fluorescence polarization, 2 h. Potency, µM, inactives show max response, negative = inhibition, actives largely listed as inhibitors. actives 0.93% (n = 400,000). AID 504847; note: potency is the fitted concentration of half-maximal effect
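The screen uses fluorescence polarization to detect compounds that interfere with recruitment of the SRC2-3 coactivator peptide to VDR; plates are read after 2 h at room temperature.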
TbPYK confirm – Trypanosoma brucei pyruvate kinase inhibition, cherry-pick confirmation. shares compounds with PLK1 PBD block. recombinant TbPYK, Kinase-Glo ATP luminescence. Potency, µM (titrated, usually from 76.9 µM), without a hit: at the top dose activity change, negative = inhibition, most hits filed as inhibitors. actives 67% (n = 890); note: potency is the fitted concentration of half-maximal effect; nearly all actives have a fitted effect of over 70% in size
TbPYK ADP-Glo – orthogonal confirmation of Trypanosoma brucei pyruvate kinase inhibitors; shares compounds with PLK1 PBD block; recombinant TbPYK, ADP-Glo luminescence, 60 min; Potency, µM (doses to about 76.9 µM), for inactives: top-dose activity change, negative = inhibition, most hits filed as inhibitors; actives 62% (n = 890); AID 720584; note: potency is the fitted concentration of half-maximal effect; nearly all actives have a fitted effect of over 75% in size
* marks the source's active call; other numbers are inactive results; ? = inconclusive; · = no result given. This is a sample that favours compounds with a hit; in the whole collection about 3.1% have one here. Unless noted, calls come from the whole dose curve; as a rule, active = well fitted curve in the direction sought with a large enough effect; inconclusive = small, poorly fitted or top-dose-only effect, or another doubt; inactive = no such curve, though single readings can be large; an effect the other way counts as inactive or inconclusive. Unless noted, % is set by controls: 0 for no effect and ±100 for the full control effect.

SMILES | PI4K2A block | GLS inh | PLK1 PBD block | KAT2A inh | VDR inh | TbPYK confirm | TbPYK ADP-Glo
O=C(Nc1nc2ccc(S(=O)(=O)N3CCCC3)cc2s1)c1ccccn1 | -5 | 0% | -16% | -9% | -21% | ? | ?
CCOC(=O)CNC(=O)CSc1nnc(-c2ccco2)n1Cc1ccco1 | 2 | -10% | -5% | 1% | 6% | 3.5µM* | 14µM*
Cc1ccc(S(=O)(=O)Nc2cc(Cl)c3oc4c(c3c2)CCCC4)cc1 | -2 | 1% | · | ? | -4% | · | ·
C=C(C)CSC1=C(C#N)C(c2ccccc2Cl)CC(=O)N1 (centres undefined) | -3 | 1% | 13µM* | -1% | ? | 5µM* | 8.9µM*
CN(C)c1ccc(C=C2C=Cc3ccccc32)cc1 | 3 | 1% | 4% | · | 15% | · | ·
C=CCNC(=S)NNC(=O)c1cccn(Cc2ccc(Cl)cc2Cl)c1=O | 2 | -23% | -16% | ? | -5% | 0.89µM* | 2.8µM*
COc1cc([C@@H]2CC(=O)c3c(O)cc(O)cc3O2)ccc1O | · | · | · | 6% | 3% | · | ·
CC(=O)c1ccc(O)c(C(N)=O)c1 | 1 | · | · | · | · | · | ·
COC(=O)c1ccc2nc(-c3ccco3)c(Cc3ccccc3)n2c1 | -12 | 4% | ? | · | · | 13µM* | 14µM*
COC(=O)c1ccc(CCc2cc(O)c(Br)cc2O)cc1 | 6 | ? | ? | · | -6% | 32µM* | 35µM*
Cn1c2ccccc2c2ccc3c(c21)C(=O)C=CC3=O | -15 | 35% | 12µM* | · | 25µM* | -28% | -21%
Nc1nc(O)c2ncn([C@H]3CC[C@@H](CO)O3)c2n1 | · | · | · | -1% | 13% | · | ·
C[C@@H](O[C@H]1OCCN(Cc2n[nH]c(=O)[nH]2)[C@@H]1c1ccc(F)cc1)c1cc(C(F)(F)F)cc(C(F)(F)F)c1 | · | -1% | · | · | · | · | ·
N=C1/C(=C\c2ccc(SCc3ccccc3)o2)C(=O)N=C2SC(CC(=O)N3CCOCC3)=NN12 | -4 | 6% | ? | -22% | -3% | · | ·
O=S(=O)(CCc1nc2ccccc2s1)c1ccc2ccccc2c1 | 1 | -2% | ? | -9% | 4% | · | ·
CC(C)c1ccc(Nc2nc(Nc3ccc(Cl)cc3)nc(N3CCOCC3)n2)cc1 | · | · | · | · | 6% | · | ·
Oc1c(CN2CCOCC2)cc(CN2CCOCC2)c(O)c1CN1CCOCC1 | 0 | 27% | 1.7µM* | · | 10µM* | 1.4µM* | ?
COc1ccc(/C=N/n2c(C)nc3ccccc3c2=O)cc1 | 2 | 23% | -5% | -5% | 5% | · | ·
O=C(Cc1ccccc1)Nc1ccc2c(c1)OC1(CCCC1)O2 | 5 | -2% | 1% | -4% | -8% | · | ·
CN(C)c1ccc(Cc2cc3c(O)ccc(O)c3cc(Cc3ccc(N(C)C)cc3)c2=O)cc1 | -56* | -6% | 0.95µM* | · | 45µM* | 3.5µM* | 3.5µM*
Cn1c(SCC(=O)NC2CCCCC2)nnc1-c1cccc(N)c1 | 1 | 1% | -16% | -6% | -2% | ? | ?
O=C1N=C(c2ccccc2)S/C1=C\c1cccs1 | 25 | 24% | 24µM* | -16% | ? | 4.5µM* | 6.3µM*
CN(C)Cc1nc(-c2cn(C)c3ccccc23)no1 | · | · | · | ? | 13% | · | ·
CCOc1cc(/C=N/N=C2/NC(=O)C(CC(=O)O)S2)ccc1OCc1ccc(Cl)cc1 (centres undefined) | -3 | -17% | ? | ? | -16% | 16µM* | 32µM*
NS(=O)(=O)c1ccc(-c2ccc(C=O)o2)cc1 | -2 | -4% | -4% | -9% | -2% | · | ·
SMILES | PI4K2A block | GLS inh | PLK1 PBD block | KAT2A inh | VDR inh | TbPYK confirm | TbPYK ADP-Glo
O=C(/C=C/c1cccnc1)c1ccc(O)cc1 | -8 | -4% | -10% | -5% | -11% | · | ·
CCOc1ccccc1-n1c(=S)sc2c(=O)n(-c3ccc(C)cc3)c(=S)[nH]c21 | -2 | -2% | 6.7µM* | -11% | ? | 4.5µM* | 6.3µM*
Fc1cccc(C[n+]2csc3ccccc32)c1 | -10 | 28% | 24µM* | -18% | 32µM* | ? | 13µM*
C=CCN1C(=O)/C(=c2\sc3nc(=O)c(Cc4ccccc4Cl)nn3c2=O)c2ccccc21 | 1 | 8% | 12µM* | -19% | 35µM* | 35µM* | 40µM*
CN1CCN(C(=O)CCNC(=O)Cn2cnc3ccccc3c2=O)CC1 | 0 | -10% | -13% | 4% | -16% | · | ·
COc1cccc(CNC(=O)COC(=O)c2ccc(S(C)(=O)=O)c([N+](=O)[O-])c2)c1 | · | · | · | · | -3% | · | ·
Cc1ccc(S(=O)(=O)COCCN2CCN(S(=O)(=O)c3ccc(C)cc3)CCC2=O)cc1 | · | · | · | 8% | -4% | · | ·
O=C(CCc1ccc(S(=O)(=O)NCc2ccccc2)cc1)N1CCN(Cc2ccc3c(c2)OCO3)CC1 | -6 | -4% | -7% | -15% | -9% | · | ·
Oc1ccc2c(c1)OCC1(O)Cc3cc(O)c(O)cc3C21 (centres undefined) | -3 | ? | ? | -9% | 79µM* | 2.2µM* | 3.2µM*
N#Cc1cccc(OC[C@@H](O)CN2CCC(C(O)(c3ccccc3)c3ccccc3)CC2)c1 | 2 | · | · | · | · | · | ·
O=C(Nc1ccccc1)c1ccc2nc(-c3ccco3)c(-c3ccco3)nc2c1 | -51* | -18% | 27µM* | ? | ? | ? | ?
O=c1[nH]c2ccc(NCc3ccccc3OCc3ccc(Cl)cc3)cc2[nH]1 | 11 | 16% | 1% | ? | 13% | · | ·
C/C=C(\C)C(=O)N1CC2(CC(c3cccc(NC(=O)CC(c4ccccc4)c4ccccc4)c3)=NO2)C[C@H]1C(N)=O (some centres undefined) | · | · | · | 14% | · | · | ·
CON(C)C(=O)CCC1CCCN1C(=O)OC(C)(C)C (centres undefined) | -4 | 0% | -5% | 0% | -7% | · | ·
Cc1nc(SCC(=O)O)c(C#N)c(C)c1CC(=O)c1ccccc1 | -1 | 6% | -19% | -1% | -11% | 5.6µM* | 11µM*
Cc1nonc1C(=O)N/N=C/c1ccc(O)c(O)c1 | -62* | ? | 0% | -3% | -10% | ? | 4%
O=C(O)c1ccc(-c2ccccc2C(F)(F)F)o1 | 3 | -2% | 4% | -14% | 15% | · | ·
CC1(C)OC(=O)C(=Cc2ccc(-c3ccc(Cl)c(C(=O)O)c3)o2)C(=O)O1 | -19 | ? | 1.7µM* | ? | ? | 7.1µM* | 18µM*

Compound activity: PubChem BioAssay, National Center for Advancing Translational Sciences (NCATS)
